These results are taken from PubChem BioAssay.

A number with no mark means an inactive call. Activity calls are given as the source filed them.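 Rule for the calls: active = mean inhibition above 46.5%, the solvent-only control mean plus 3 SD; inactive = the rest.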

Sequence of Nuclear receptor coactivator 2 (Homo sapiens) (Q15596 whole entry, looked up, the tested form may be a part): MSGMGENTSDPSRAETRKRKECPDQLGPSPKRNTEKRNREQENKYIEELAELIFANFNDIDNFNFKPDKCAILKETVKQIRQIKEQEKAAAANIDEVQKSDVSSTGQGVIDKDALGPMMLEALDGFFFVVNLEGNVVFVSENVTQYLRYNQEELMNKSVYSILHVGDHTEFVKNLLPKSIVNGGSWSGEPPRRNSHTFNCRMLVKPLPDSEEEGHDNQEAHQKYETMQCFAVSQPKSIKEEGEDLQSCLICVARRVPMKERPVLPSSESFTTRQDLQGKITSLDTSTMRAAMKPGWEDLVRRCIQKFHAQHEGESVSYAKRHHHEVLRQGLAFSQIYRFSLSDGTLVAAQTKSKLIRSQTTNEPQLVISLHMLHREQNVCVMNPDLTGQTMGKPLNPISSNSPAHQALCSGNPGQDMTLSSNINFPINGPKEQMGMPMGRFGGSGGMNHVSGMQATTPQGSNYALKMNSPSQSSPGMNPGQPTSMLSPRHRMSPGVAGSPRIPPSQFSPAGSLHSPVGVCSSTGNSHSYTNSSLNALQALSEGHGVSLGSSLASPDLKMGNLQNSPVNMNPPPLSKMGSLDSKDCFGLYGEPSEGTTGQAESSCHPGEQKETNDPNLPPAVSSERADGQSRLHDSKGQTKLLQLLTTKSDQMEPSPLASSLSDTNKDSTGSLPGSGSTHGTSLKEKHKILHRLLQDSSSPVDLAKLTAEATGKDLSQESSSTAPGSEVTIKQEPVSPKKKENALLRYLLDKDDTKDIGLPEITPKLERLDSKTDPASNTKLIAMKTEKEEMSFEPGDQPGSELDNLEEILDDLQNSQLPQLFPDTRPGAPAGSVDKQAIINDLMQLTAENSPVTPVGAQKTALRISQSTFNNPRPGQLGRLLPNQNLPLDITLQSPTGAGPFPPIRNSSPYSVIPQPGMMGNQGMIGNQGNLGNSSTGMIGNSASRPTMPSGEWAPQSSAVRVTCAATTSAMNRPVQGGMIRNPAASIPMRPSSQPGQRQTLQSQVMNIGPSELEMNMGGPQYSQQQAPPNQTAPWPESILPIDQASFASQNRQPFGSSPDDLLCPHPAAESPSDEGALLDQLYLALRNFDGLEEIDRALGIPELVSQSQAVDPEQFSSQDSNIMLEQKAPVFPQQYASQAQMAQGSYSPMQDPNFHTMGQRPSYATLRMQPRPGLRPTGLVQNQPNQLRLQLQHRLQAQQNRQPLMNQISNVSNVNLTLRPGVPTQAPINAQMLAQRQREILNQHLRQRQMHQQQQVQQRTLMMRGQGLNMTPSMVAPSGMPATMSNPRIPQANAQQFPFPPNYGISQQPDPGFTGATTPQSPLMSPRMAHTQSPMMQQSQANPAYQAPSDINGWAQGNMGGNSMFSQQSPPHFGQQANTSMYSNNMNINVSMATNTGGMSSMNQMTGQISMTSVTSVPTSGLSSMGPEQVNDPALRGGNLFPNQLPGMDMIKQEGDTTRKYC

This assay addresses Nuclear receptor coactivator 2 (Homo sapiens) (UniProt Q15596). Nature of the assay: SRC2 coactivator transcriptional activity inhibitors, confirmation, cell-based, luminescence, HEK293, triplicate (AID 652008).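 Note: 0% = DMSO-treated cells and 100% = Gossypol at 36 µM.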 The settings on record: HEK293 GAL4-SRC2 luciferase reporter, at 8.9 µM, hits give high values.
`COc1ccc(CN2C[C@H](COCc3ccccc3)Oc3cccc(N4CCCC4)c3S2(=O)=O)cc1`: the inhibition was -6.23%.
Regarding `COc1ccc2cc3cc(C(=O)Nc4ccc5c(c4)OCO5)oc3nc2c1`, the inhibition was -32%.
The same measure for `O=C(O)CCSc1nc2ccccc2s1`: 58.5% (active); for `Nc1nonc1-n1nnc(C(=O)N/N=C/c2ccccc2Br)c1CN1CCCC1`: -12.4%; for `Cc1nc(SCc2cccc(C(=O)O)c2)nc2c1CCCC2`: 56.6% (active).
The same measure for `CCN(CC)C(=O)C1CCCN(c2ncnc3c2cnn3-c2cccc(C)c2)C1` (stereo not given): 30.7%; for `O=S(=O)(c1cc(C(F)(F)F)ccc1Cl)N1CCN(c2ncnc3ccccc23)CC1`: 18.7%.
For the molecule `CC(C)Cc1nnc(NC(=O)CCC(=O)N2CCN(Cc3ccccc3)CC2)s1`, the inhibition is 17.4%.
As for `Cc1c(CCC(=O)N[C@@H](CCCNC(N)=O)C(=O)O)c(=O)oc2cc3oc4c(c3cc12)CCCC4`, the figure is 57.7% (active).
As for `COc1cc(/C=C2\COC/C(=C\c3cc(OC)c(OC)c(OC)c3)C2=O)cc(OC)c1OC`, the figure is 97.7% (active).

One may read the inhibition as the drop in the measured response relative to a control, in per cent.
